From the supplement of paper PMC6555819 come the findings set out here.

Common to all, as to assay: PBM binding z-score (relative to random genomic background probes); higher = stronger binding; sequences stand for … in GC…GCGATTGACAGCGTAGAATGAAGG
Experiment [1] deals with PPARg:RXRa DBDmut IVT, anti-RXR (DBD mutation: RXRa K156A/R161A, NR concentration 270 nM, RXRa partner concentration 90 nM). A digest of the protocol:
(§1)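 Scanned fluorescence from custom Agilent 4×180K protein-binding microarrays was regression-normalized. Binding z-scores use random background probes as reference. Ligand-free nuclear receptor dimers were incubated on the arrays for 1 h and detected with antibodies against each partner (one per run).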

The subject of experiment [2] is PPARg:RXRa IVT, anti-PPARg (NR concentration 270 nM, RXRa partner concentration 90 nM). A digest of the protocol: as §1
The subject of experiment [3] is PPARg DBDmut:RXRa IVT, anti-PPARg (DBD mutation: PPARg1 K132A/R137A, NR concentration 270 nM, RXRa partner concentration 90 nM). A digest of the protocol:
as §1

Experiment [4] has as its system PPARg DBDmut IVT, anti-PPARg (DBD mutation: PPARg1 K132A/R137A, NR concentration 270 nM). A digest of the protocol: as §1
For experiment [5], the system named is PPARg homodimer (NR concentration 180 nM). A digest of the protocol: as §1
In experiment [6] the test system is PXR:RXRa (NR concentration 270 nM, RXRa partner concentration 90 nM). A digest of the protocol:
as §1

Experiment [7] concerns PXR homodimer (NR concentration 270 nM). Summed up:
as §1

The test system of experiment [8] is RARa:RXR (NR concentration 270 nM, RXRa partner concentration 90 nM). A digest of the protocol:
as §1

Experiment [9] deals with RARa homodimer (NR concentration 270 nM). A digest of the protocol: as §1
Experiment [10] relates to RARb:RXRa (NR concentration 270 nM, RXRa partner concentration 90 nM). A digest of the protocol: as §1
The subject of experiment [11] is RARb homodimer (NR concentration 270 nM). A digest of the protocol: as §1
Experiment [12] relates to RARg:RXRa (NR concentration 270 nM, RXRa partner concentration 90 nM). Summed up: as §1
Experiment [13] concerns RARg homodimer (NR concentration 270 nM). Summed up:
as §1

For experiment [14], the system named is RXRa DBDmut IVT, anti-RXR (DBD mutation: RXRa K156A/R161A, NR concentration 90 nM). A digest of the protocol:
as §1

Experiment [15] has as its system RXRa homodimer (NR concentration 180 nM). Summed up: as §1
For experiment [16], the system named is THRa:RXRa (NR concentration 90 nM, RXRa partner concentration 90 nM). A digest of the protocol: as §1
The subject of experiment [17] is THRa homodimer (NR concentration 90 nM). Summed up: as §1
Experiment [18] has as its system VDR homodimer (NR concentration 270 nM). A digest of the protocol:
as §1

On to TCATATCGGTAAAGGTGAAAGTCGAACGATATGA, for which the PBM binding z-score in experiment [1] is 1.56; in experiment [2], 2.05; in experiment [3], 0.818; in experiment [4], 0.266; in experiment [5], 0.769; in experiment [6] it was 0.507. For the same sequence, the PBM binding z-score is -0.566 in experiment [7]; 1.62 in experiment [8]; 0.00667 in experiment [9]; 1.98 in [10]; 1.32 in [11]; 1.5 in experiment [12]. In addition, the PBM binding z-score is 1.16 in experiment [13]; 0.447 in [14]; 1.95 in experiment [15]; 1.19 in [16]; -0.551 in experiment [17]; -0.566 in [18].

Take ATCGAAAGGCCGACGAGGTGAGTATACACCGTTT: the PBM binding z-score is -0.57 in experiment [1]; 0.479 in experiment [2]; 0.035 in experiment [3]; 0.014 in experiment [4]; -0.108 in experiment [5]; -0.0744 in [6]. In addition, the PBM binding z-score in experiment [7] was -0.0811; in [8], 0.0866; in experiment [9], -0.372; in experiment [10] it was 1.33; in experiment [11] it was 0.596; in experiment [12], 0.783. Besides, the PBM binding z-score in experiment [13] was 1.08; in [14] it was -0.604; in experiment [15], 0.344; in experiment [16], 1.5; in experiment [17], 0.378; in [18] it was -0.425.

Take CCGACTGGGGCAAAGGATACCATACTCAGTACGA: the PBM binding z-score in experiment [1] is 3.85; in [2] it was 3.35; in experiment [3] it was -0.00815; in experiment [4] it was -0.219; in experiment [5] it was 0.339; in [6] it was -0.407. Further, the PBM binding z-score in experiment [7] was -0.363; in [8] it was -0.246; in experiment [9], -0.215; in experiment [10] it was 0.425; in experiment [11] it was 0.263; in [12], 0.271. Moreover, the PBM binding z-score in experiment [13] is 0.572; in experiment [14] it was -0.0232; in experiment [15], 0.075; in [16], -0.155; in experiment [17], -0.322; in experiment [18], -0.406.

Take CGTCAAAGTTCAACTAGGGTAACGTAAAGCACGC: the PBM binding z-score was found to be 1.68 in [1]; 3.83 in [2]; 0.643 in experiment [3]; 0.081 in [4]; 3.72 in experiment [5]; 5.46 in [6]. Besides, the PBM binding z-score in experiment [7] turned out to be 6.56; in experiment [8] it was 4.56; in [9] it was 1.44; in experiment [10], 5.37; in [11], 4.3; in experiment [12], 5.87. Besides, the PBM binding z-score in [13] amounted to 6.62; in [14], 4.69; in [15], 5.44; in experiment [16], 5.14; in experiment [17], 0.583; in experiment [18] it was 4.44.

Regarding GCAATTAGTTGAAAGGGCAACCGAATGATTCTCG, the PBM binding z-score in [1] worked out at 0.317; in experiment [2], 1.39; in [3] it was 0.151; in experiment [4], 0.483; in experiment [5], 0.967; in experiment [6] it was 0.692. Besides, the PBM binding z-score was found to be 0.161 in [7]; 1.46 in experiment [8]; 1.18 in experiment [9]; 2.15 in [10]; 2 in [11]; 1.14 in experiment [12]. The PBM binding z-score in experiment [13] is 1.24; in experiment [14], 0.685; in [15], 1.25; in [16] it was 0.471; in experiment [17], -0.13; in experiment [18], 0.159.

Regarding CGTAAAAGTTCAACTAAGGTAACGTAAAGCACGC, the PBM binding z-score in experiment [1] is 0.183; in experiment [2], 1.6; in [3] it was 1.17; in experiment [4], 1.06; in experiment [5] it was 2.7; in [6] it was 4.97. The PBM binding z-score in [7] amounted to 2.61; in experiment [8], 3.8; in [9], 1.67; in [10] it was 5.13; in experiment [11], 3.88; in [12], 5.28. Also, the PBM binding z-score in [13] was found to be 6.11; in experiment [14], 4.41; in experiment [15], 4.42; in [16], 5.35; in experiment [17], 1.75; in experiment [18] it was 3.84.

TCTTGTGGATCAAAGGTTAAGAAAGCCGAAGCCT: the PBM binding z-score in experiment [1] was 1.84; in experiment [2], 3.48; in experiment [3] it was 0.81; in [4], -0.181; in experiment [5], 1.3; in experiment [6], 1.98. Further, the PBM binding z-score is -0.205 in experiment [7]; 2.8 in experiment [8]; 0.693 in experiment [9]; 1.82 in experiment [10]; 1.42 in [11]; 1.5 in [12]. The PBM binding z-score in experiment [13] was 0.798; in experiment [14], 0.751; in experiment [15], 3.43; in experiment [16] it was 1.47; in [17] it was -0.309; in experiment [18] it was -0.0408.
